# Reference: the supplement of paper PMC8728848
# This is one part of a sample in which the strongest signals are shown more often than they occur.
# Assays:
# Assay in all cases: glycan array binding signal (z-score within array); higher = stronger binding
# Settings in all cases: glycan notation: IUPAC condensed, linker removed
# [1] = target: Gal(b1-4)GlcNAc(b1-3)Gal(b1-4)GlcNAc(b1-3)Gal(b1-4)GlcNAc(b1-3)Gal(b1-4)GlcNAc(b1-3)Gal(b1-4)GlcNAc(b1-2)Man(a1-3)[Gal(b1-4)GlcNAc(b1-3)Gal(b1-4)GlcNAc(b1-3)Gal(b1-4)GlcNAc(b1-3)Gal(b1-4)GlcNAc(b1-3)Gal(b1-4)GlcNAc(b1-2)Man(a1-6)]Man(b1-4)GlcNAc(b1-4)GlcNAc
# Procedure, shortened: (§1)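 Glycan array data came from 3228 arrays in the Consortium for Functional Glycomics database, and only arrays with an available protein sequence were kept. Glycan names were put into IUPAC-condensed notation, and columns mapping to the same glycan were averaged. The binding signal is a within-array Z-score, averaged across arrays of one protein sequence run at different concentrations or buffers and across linkers. A negative Z-score can be read as non-binding.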
# [2] = target: Gal(b1-4)GlcNAc(b1-3)Gal(b1-4)GlcNAc(b1-3)Gal(b1-4)GlcNAc(b1-3)Gal(b1-4)GlcNAc(b1-3)Gal(b1-4)GlcNAc(b1-2)[Gal(b1-4)GlcNAc(b1-3)Gal(b1-4)GlcNAc(b1-3)Gal(b1-4)GlcNAc(b1-3)Gal(b1-4)GlcNAc(b1-3)Gal(b1-4)GlcNAc(b1-6)]Man(a1-6)[Gal(b1-4)GlcNAc(b1-3)Gal(b1-4)GlcNAc(b1-3)Gal(b1-4)GlcNAc(b1-3)Gal(b1-4)GlcNAc(b1-3)Gal(b1-4)GlcNAc(b1-2)Man(a1-3)]Man(b1-4)GlcNAc(b1-4)[Fuc(a1-6)]GlcNAc
# Procedure, shortened: as §1
# [3] = target: Gal(b1-4)GlcNAc(b1-3)Gal(b1-4)GlcNAc(b1-3)Gal(b1-4)GlcNAc(b1-3)Gal(b1-4)GlcNAc(b1-3)Gal(b1-4)GlcNAc(b1-3)Gal(b1-4)GlcNAc(b1-2)Man(a1-3)[Gal(b1-4)GlcNAc(b1-3)Gal(b1-4)GlcNAc(b1-3)Gal(b1-4)GlcNAc(b1-3)Gal(b1-4)GlcNAc(b1-3)Gal(b1-4)GlcNAc(b1-3)Gal(b1-4)GlcNAc(b1-2)Man(a1-6)]Man(b1-4)GlcNAc(b1-4)GlcNAc
# Procedure, shortened: as §1
# [4] = target: Gal(b1-4)GlcNAc(b1-3)[Gal(b1-4)GlcNAc(b1-6)]Gal(b1-4)GlcNAc
# Procedure, shortened: as §1
# Gal3S(b1-3)GlcNAc = target: Gal3S(b1-3)GlcNAc
# Procedure, shortened: as §1
# Gal3S4S(b1-4)GlcNAc = target: Gal3S4S(b1-4)GlcNAc
# Procedure, shortened: as §1
# Gal4S(b1-4)GlcNAc = target: Gal4S(b1-4)GlcNAc
# Procedure, shortened: as §1
# [5] = target: GalNAc(b1-4)GlcNAc(b1-3)GalNAc(b1-4)GlcNAc
# Procedure, shortened: as §1
# Glc(b1-4)Glc = target: Glc(b1-4)Glc
# Procedure, shortened: as §1
# Glc(b1-6)Glc = target: Glc(b1-6)Glc
# Procedure, shortened: as §1
# [6] = target: GlcNAc(a1-4)Gal(b1-4)GlcNAc(b1-3)Gal(b1-4)GlcNAc
# Procedure, shortened: as §1
# [7] = target: GlcNAc(a1-6)Gal(b1-4)GlcNAc
# Procedure, shortened: as §1
# [8] = target: GlcNAc(b1-2)[GlcNAc(b1-4)]Man(a1-3)[GlcNAc(b1-4)][GlcNAc(b1-2)Man(a1-6)]Man(b1-4)GlcNAc(b1-4)GlcNAc
# Procedure, shortened: as §1
# [9] = target: GlcNAc(b1-3)Gal(b1-4)GlcNAc(b1-3)Gal(b1-4)GlcNAc(b1-3)Gal(b1-4)GlcNAc(b1-2)Man(a1-3)[GlcNAc(b1-3)Gal(b1-4)GlcNAc(b1-3)Gal(b1-4)GlcNAc(b1-3)Gal(b1-4)GlcNAc(b1-2)Man(a1-6)]Man(b1-4)GlcNAc(b1-4)[Fuc(a1-6)]GlcNAc
# Procedure, shortened: as §1
# GlcNAc(b1-3)GalNAc = target: GlcNAc(b1-3)GalNAc
# Procedure, shortened: as §1
# [10] = target: GlcNAc(b1-6)Gal(b1-4)GlcNAc
# Procedure, shortened: as §1
# [11] = target: Neu5Ac(a2-3)Gal(b1-3)GalNAc6S
# Procedure, shortened: as §1
# [12] = target: Neu5Ac(a2-3)Gal(b1-4)GlcNAc(b1-3)Gal(b1-4)GlcNAc(b1-3)[Neu5Ac(a2-3)Gal(b1-4)GlcNAc(b1-3)Gal(b1-4)GlcNAc(b1-6)]GalNAc
# Procedure, shortened: as §1
# [13] = target: Neu5Ac(a2-3)Gal(b1-4)[Fuc(a1-3)]GlcNAc(b1-3)Gal
# Procedure, shortened: as §1
# [14] = target: Neu5Ac(a2-3)Gal(b1-4)[Fuc(a1-3)]GlcNAc(b1-3)Gal(b1-4)[Fuc(a1-3)]GlcNAc(b1-3)Gal(b1-4)[Fuc(a1-3)]GlcNAc
# Procedure, shortened: as §1
# [15] = target: Neu5Ac(a2-3)Gal(b1-4)[Fuc(a1-3)]GlcNAc(b1-3)GalNAc
# Procedure, shortened: as §1
# [16] = target: Neu5Ac(a2-3)[GalNAc(b1-4)]Gal(b1-4)Glc
# Procedure, shortened: as §1
# Neu5Ac(a2-6)Gal = target: Neu5Ac(a2-6)Gal
# Procedure, shortened: as §1
# Neu5Ac(a2-6)GalNAc = target: Neu5Ac(a2-6)GalNAc
# Procedure, shortened: as §1
# [17] = target: Neu5Ac(a2-6)GalNAc(b1-4)GlcNAc
# Procedure, shortened: as §1
# Neu5Ac(b2-6)GalNAc = target: Neu5Ac(b2-6)GalNAc
# Procedure, shortened: as §1
binder,measurement,setting,value
"ECL (Erythrina cristagalli), Q6YD91 (protein) VETISFSFSEFEPGNNDLTLQGAAIITQSGVLQLTKINQNGMPAWDSTGRTLYTKPVHIWDMTTGTVASFETRFSFSIEQPYTRPLPADGLVFFMGPTKSKPAQGYGYLGVFNNSKQDNSYQTLAVEFDTFSNPWDPPQVPHIGIDVNSIRSIKTQPFQLDNGQVANVVIKYDASSKILLAVLVYPSSGAIYTIAEIVDVKQVLPEWVDVGLSGATGAQRDAAETHDVYSWSFHASLPETND",glycan array binding signal (z-score),[1],3.35
same,glycan array binding signal (z-score),[2],5.32
same,glycan array binding signal (z-score),[3],2.02
same,glycan array binding signal (z-score),[4],3.6
same,glycan array binding signal (z-score),Gal3S(b1-3)GlcNAc,-0.33
same,glycan array binding signal (z-score),Gal3S4S(b1-4)GlcNAc,-0.359
same,glycan array binding signal (z-score),Gal4S(b1-4)GlcNAc,-0.487
same,glycan array binding signal (z-score),[5],3.31
same,glycan array binding signal (z-score),Glc(b1-4)Glc,-0.25
same,glycan array binding signal (z-score),Glc(b1-6)Glc,-0.304
same,glycan array binding signal (z-score),[6],-0.028
same,glycan array binding signal (z-score),[7],-0.358
same,glycan array binding signal (z-score),[8],-0.235
same,glycan array binding signal (z-score),[9],0.001
same,glycan array binding signal (z-score),GlcNAc(b1-3)GalNAc,-0.196
same,glycan array binding signal (z-score),[10],-0.23
same,glycan array binding signal (z-score),[11],-0.378
same,glycan array binding signal (z-score),[12],-0.038
same,glycan array binding signal (z-score),[13],-0.424
same,glycan array binding signal (z-score),[14],-0.241
same,glycan array binding signal (z-score),[15],-0.17
same,glycan array binding signal (z-score),[16],-0.505
same,glycan array binding signal (z-score),Neu5Ac(a2-6)Gal,-0.186
same,glycan array binding signal (z-score),Neu5Ac(a2-6)GalNAc,-0.481
same,glycan array binding signal (z-score),[17],-0.3
same,glycan array binding signal (z-score),Neu5Ac(b2-6)GalNAc,-0.388
